Bioassay records deposited in PubChem BioAssay by National Center for Advancing Translational Sciences (NCATS).
This is a sample that favours compounds with a hit; in the whole collection about 3.3% have one here.
PI5P4Ka inh – blocks human PI5P4K alpha kinase activity | P48426 | 330,000 tested, 1.2% active | PI5P4Kalpha enzyme, ADP-Glo luminescence, 60 min; active compounds read low | max response, %; active = max response of -50% or lower; inconclusive = between -30% and -50%; inactive = -30% or higher; note: value at the top dose of about 77 µM
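PI5P4Kalpha ADP-Glo assay; 5 microM ATP final; 60 min RT reaction; HEPES pH 7.4/EGTA/CHAPS, 5% DMSO; controls lacking substrate or enzyme; luminescent end-point.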
PLK1 PBD inh – inhibitors of human PLK1 polo-box domain binding; P53350; Plk1 PBD binding of FITC phosphopeptide, fluorescence polarization; Potency, µM, hits mostly inhibitors; 360,000 tested, 2.8% active; note: series mostly up to about 57 µM; nearly all actives have a fitted effect of over 65% in size
WRN inhibitor – blocks human WRN helicase; Potency, µM (titrated, usually from 114 µM), usual class: inhibitors; AID 651768; Q14191; WRN helicase unwinding, fluorescent forked duplex, kinetic; 360,000 tested, 0.46% active; note: nearly all actives have a fitted effect of over 55% in size
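Primary qHTS, 1536-well format. 20 nM WRN + compound, 15 min RT; start with 100 nM forked fluorophore/quencher duplex, 2 mM ATP (final); kinetic read ex 525/em 598 nm.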
USP1-UAF1 inh – USP1/UAF1 (human) deubiquitinase inhibition | 390,000 tested, 0.23% active | O94782 | recombinant USP1/UAF1, Ub-Rhodamine cleavage fluorescence | Potency, µM (top dose mostly 57.1 µM), hits mostly inhibitors; note: nearly all actives have a fitted effect of over 60% in size
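USP1/UAF1 complex (1 nM) preincubated 15 min at room temperature with compound, then Ub-Rho substrate (150 nM final) added. Kinetic fluorescence at 480/540 nm over 6 reads at 60 s intervals; 50 mM HEPES pH 7.8, 0.5 mM EDTA, 0.1 mg/ml BSA, 1 mM TCEP, 0.01% Tween-20.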
USP2a block – USP2a (human) protease inhibition. USP2 core, Ub-CHOP2 coupled fluorogenic reporter, 485/531. Potency, µM (doses to about 38.3 µM), most hits filed as inhibitors. 330,000 tested, 0.01% active. AID 463254
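USP2 core (10nM final) preincubated 30min RT with compound in 20mM Tris-HCl pH 8.0, 2mM CaCl2, 2mM beta-mercaptoethanol, 0.05% CHAPS; 25nM Ub-CHOP2 plus 25nM reporter substrate added, fluorescence (Ex485/Em531) read after 60min.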
Each line names hits and unclear results; the compound was inactive in the other large screens. Unless noted, calls come from the whole dose curve; as a rule, active = well fitted curve in the direction sought with a large enough effect; inconclusive = small, poorly fitted or top-dose-only effect, or another doubt; inactive = no such curve, though single readings can be large; an effect the other way counts as inactive or inconclusive.

CNc1ccc2nc3ccccc3[n+](C)c2c1	WRN inhibitor 3µM, USP1-UAF1 inh inconclusive
Nn1c(COc2ccc(Cl)cc2)n[nH]c1=S	PLK1 PBD inh inconclusive
C=Cc1ccc(Cn2c(C)c(CNCCc3cc(OC)ccc3OC)c(C(=O)O)c2C)cc1	none (no result: PI5P4Ka inh, PLK1 PBD inh, WRN inhibitor, USP2a block)
COc1cc(N2CCOCC2)ccc1C=C1C(=O)NC(=O)NC1=O	none
CN(Cc1ccccc1)C(=O)c1ccc(NC(=O)C2CCN(C(=O)OC(C)(C)C)CC2)cc1	PLK1 PBD inh 30µM
O=C(Nc1ccon1)c1cccn(Cc2cccc([N+](=O)[O-])c2)c1=O	none (no result: PI5P4Ka inh, PLK1 PBD inh, WRN inhibitor, USP2a block)
C/C(=N\NC(=O)c1ccccc1)c1c(O)n(C2CCCCC2)c(=O)[nH]c1=O	PI5P4Ka inh -51
O=C(N/N=C/c1c(O)n(Cc2ccccc2)c(=O)[nH]c1=O)c1ccncc1	PI5P4Ka inh -56, WRN inhibitor inconclusive
CCOC(=O)CC(NC(=O)C(Cc1ccc(N(CCCl)CCCl)cc1)NC(C)=O)C(=O)OCC (configuration not stated)	PI5P4Ka inh inconclusive, PLK1 PBD inh 6µM
CCOc1ccc(NS(=O)(=O)c2ccc(Cl)c(N=Nc3c(O)[nH]c(=S)[nH]c3=O)c2)cc1Br	PI5P4Ka inh inconclusive, PLK1 PBD inh inconclusive, WRN inhibitor inconclusive (no result: USP2a block)
C[n+]1c2ccccc2nc2ccc(NCCO)cc21	WRN inhibitor 4.7µM, USP1-UAF1 inh inconclusive
CCCCC(=O)N/N=C/c1c(O)n(CCc2ccccc2)c(=O)[nH]c1=O	PI5P4Ka inh -58
COc1cc(N2CCOCC2)ccc1/C=C1\C(=O)NC(=O)N(Cc2ccc3c(c2)OCO3)C1=O	PI5P4Ka inh inconclusive, PLK1 PBD inh inconclusive, WRN inhibitor 50µM
CCCCn1c(O)c(/C=N/NC(=O)c2ccncc2)c(=O)[nH]c1=S	PI5P4Ka inh inconclusive, WRN inhibitor 32µM
CC(C)C(OC(=O)c1ccco1)C(=O)NCc1ccco1 (configuration not stated)	PLK1 PBD inh 27µM (no result: USP2a block)
Cc1ccccc1-n1nc(C)c2c1NC(=O)CSC2c1ccc(N(C)C)cc1 (configuration not stated)	none (no result: PI5P4Ka inh, PLK1 PBD inh, WRN inhibitor, USP2a block)
O=c1[nH]c(O)c(/C=C2/C=CC(c3cc(Cl)ccc3Cl)=N2)c(=O)[nH]1	PLK1 PBD inh 0.95µM
C=C1C(=O)O[C@@H]2C[C@@H](C)[C@@H]3C=CC(=O)[C@@]3(C)[C@@H](OC(=O)CC(=O)O[C@H]3[C@@H]4C(=C)C(=O)O[C@@H]4C[C@@H](C)[C@@H]4C=CC(=O)[C@]43C)[C@H]12	PI5P4Ka inh -66, PLK1 PBD inh inconclusive, WRN inhibitor 45µM, USP1-UAF1 inh inconclusive
O=S1(=O)N(Cc2ccccc2)CCCN1Cc1cccc(Cl)c1	none (no result: PI5P4Ka inh, PLK1 PBD inh, WRN inhibitor, USP2a block)
CN1C[C@H](CO)C[C@@H]2c3cccc4[nH]cc(c34)C[C@H]21	none
COc1cc(N2CCOCC2)ccc1/C=C1\C(=O)NC(=O)N(Cc2cccs2)C1=O	PLK1 PBD inh inconclusive, WRN inhibitor 50µM
O=C1NC(=S)N(c2ccc(F)cc2)C(=O)/C1=C\c1ccoc1	PI5P4Ka inh -87, PLK1 PBD inh 2.7µM, WRN inhibitor inconclusive, USP1-UAF1 inh 28µM
O=C1NC(=O)C(Sc2ccccc2[N+](=O)[O-])C(=O)N1	PI5P4Ka inh -54, PLK1 PBD inh 3µM, WRN inhibitor inconclusive, USP1-UAF1 inh inconclusive
COC(=O)CSc1n[nH]c(=S)s1	PLK1 PBD inh 19µM
CCCCCn1c(=O)c(C(=O)Nc2cnccn2)c(O)c2ccccc21	PI5P4Ka inh inconclusive, PLK1 PBD inh 21µM, USP1-UAF1 inh inconclusive
CCOc1cc(C=C2C(=O)NC(=O)NC2=O)ccc1OS(=O)(=O)c1ccccc1	PI5P4Ka inh -63, PLK1 PBD inh 3.4µM, WRN inhibitor 45µM
Cc1c(C=C2C(=O)NC(=O)NC2=O)c(=O)n(-c2ccccc2)n1C	PLK1 PBD inh inconclusive
O=c1[nH]c(=S)n(CCC2=CCCCC2)c(O)c1C=NCc1cccnc1	none (no result: PI5P4Ka inh, PLK1 PBD inh, WRN inhibitor, USP1-UAF1 inh)
Cc1ccc(OCC(=O)Nc2ccc(Cl)cc2C(=O)c2ccccc2)cc1C	none (no result: PI5P4Ka inh, PLK1 PBD inh, WRN inhibitor, USP2a block)
COc1ccc(CCn2c(O)c(C=NCc3cccnc3)c(=O)[nH]c2=O)cc1OC	PLK1 PBD inh 27µM
C=C1C(=O)OC2CC(C)C3C=CC(=O)C3(C)C(O)C12 (configuration not stated)	none (no result: USP2a block)
Cc1ccccc1OCC(=O)N1CCN(CCc2ccccn2)CC1	none (no result: PI5P4Ka inh, PLK1 PBD inh, WRN inhibitor, USP2a block)
CCCCC(=O)N/N=C/c1c(O)n(CCc2ccc(OC)c(OC)c2)c(=O)[nH]c1=O	none
Cc1ccc(NC(=O)Cn2c(=O)oc3ccccc32)cc1C	PLK1 PBD inh 21µM
Cc1cc(C)cc(NC(=O)Cn2c(=O)oc3cc(S(=O)(=O)N4CC(C)CC(C)C4)ccc32)c1 (configuration not stated)	USP1-UAF1 inh inconclusive
